Measured values reported in PMC4336329 (PLoS ONE, 2015).
In all, about 310,000 compounds went through this assay and about 14,000 (4.5%) showed an effect of 50% or more. Effects have a minus sign here. The list comes from a sample in which strong results are over-represented; it also holds similar structures and randomly drawn compounds.

Target: human ether-à-go-go-related gene (hERG) potassium channel (human, UniProt Q12809)
Experiment: primary screen, population patch clamp on CHO cells stably expressing hERG; higher = less effect of the substance
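Further: peak tail current of the secondary pulse compared with the same well before compound.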

Sequence of human ether-à-go-go-related gene (hERG) potassium channel (Q12809 whole entry, looked up): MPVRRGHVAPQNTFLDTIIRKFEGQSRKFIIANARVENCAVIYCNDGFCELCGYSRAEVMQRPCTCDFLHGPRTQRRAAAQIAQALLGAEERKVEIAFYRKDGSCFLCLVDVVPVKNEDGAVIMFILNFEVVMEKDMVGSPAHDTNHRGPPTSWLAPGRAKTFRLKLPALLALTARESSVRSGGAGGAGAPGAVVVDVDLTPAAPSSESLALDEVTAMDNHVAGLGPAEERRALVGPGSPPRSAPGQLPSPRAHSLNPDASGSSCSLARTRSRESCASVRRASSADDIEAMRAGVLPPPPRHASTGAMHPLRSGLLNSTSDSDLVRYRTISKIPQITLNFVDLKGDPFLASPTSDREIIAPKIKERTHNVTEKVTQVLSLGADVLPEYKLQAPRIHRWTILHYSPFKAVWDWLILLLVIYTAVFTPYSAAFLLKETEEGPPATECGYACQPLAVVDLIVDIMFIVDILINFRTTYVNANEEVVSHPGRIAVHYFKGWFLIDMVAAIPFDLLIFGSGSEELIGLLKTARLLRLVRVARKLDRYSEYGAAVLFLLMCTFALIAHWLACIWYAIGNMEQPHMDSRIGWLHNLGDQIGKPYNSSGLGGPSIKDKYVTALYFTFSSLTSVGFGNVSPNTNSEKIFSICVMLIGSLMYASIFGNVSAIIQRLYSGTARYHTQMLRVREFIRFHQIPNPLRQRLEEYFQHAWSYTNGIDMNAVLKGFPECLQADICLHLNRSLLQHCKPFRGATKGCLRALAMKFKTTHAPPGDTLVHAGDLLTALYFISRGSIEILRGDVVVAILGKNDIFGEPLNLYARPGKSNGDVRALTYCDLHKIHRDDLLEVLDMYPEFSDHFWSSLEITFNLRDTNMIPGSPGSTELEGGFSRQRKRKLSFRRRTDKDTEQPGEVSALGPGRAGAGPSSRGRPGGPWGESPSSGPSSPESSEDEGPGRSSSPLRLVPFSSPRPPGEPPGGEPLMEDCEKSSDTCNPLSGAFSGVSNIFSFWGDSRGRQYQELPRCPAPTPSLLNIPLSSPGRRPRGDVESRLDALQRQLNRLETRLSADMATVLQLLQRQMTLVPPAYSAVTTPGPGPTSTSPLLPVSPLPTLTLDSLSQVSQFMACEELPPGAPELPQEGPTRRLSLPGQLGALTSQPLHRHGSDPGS

SMILES | hERG current change (%, negative = inhibition) at 10uM [%]
COc1ccc(CCNCc2ccccn2)cc1OC | 0.278
N#C/C(=C\c1cn(-c2ccccc2)nc1-c1cccnc1)c1nnc2n1CCCCC2 | -63.2
O=C(NC1CCN(Cc2ccccc2)CC1)C(NS(=O)(=O)c1cccc2nsnc12)c1ccccc1 (stereo not shown) | -44.6
Cc1cc(C(=O)CSc2nc(N)cc(N)n2)c(C)n1-c1cccc(C(F)(F)F)c1 | -64.4
COc1cc2c(-c3ccc4[nH]ccc4c3)c(-c3ccc(C#N)cc3)oc(=O)c2cc1OC | 20.9
CCOC(=O)c1ccc2c(c1)nc(SC(C)C(=O)NCC1CCCO1)n2CC (stereo not shown) | -18.9
CC(NC(=O)COC(=O)c1ccc([N+](=O)[O-])s1)c1ccccc1 (stereo not shown) | -20.8
CNCC1(c2ccccc2)CCCC1.Cl | 15.1
Cc1nn(-c2ccc(F)cc2)c(C)c1CN1CCN(CCc2ccccc2)C(CCO)C1 (stereo not shown) | -67.5
COC(=O)C(Cc1ccccc1)NC(=O)c1cccc(S(=O)(=O)N(C)C)c1 (stereo not shown) | 2.5
O=C(NCC(=O)N(CCc1ccccc1)C(C(=O)NC1CCCC1)c1cccnc1)c1ccco1 (stereo not shown) | -43.8
Brc1ccc(OCCCN2CCOCC2)cc1.O=C(O)C(=O)O | -28.1
O=C1c2ccccc2C(=O)c2c1cccc2N1CCOCC1 | -30.4
CC(=O)c1ccc(N2CCN(C(=O)Cc3cccs3)CC2)cc1 | -33.3
O=C(NCC(c1ccco1)N1CCc2ccccc2C1)c1ccccc1Br (stereo not shown) | -37.5
COCCNCCCCSc1ccc(Cl)cc1 | -50.8
OC(COc1cccc2ccccc12)CN1CCN(c2ccccc2Cl)CC1 (stereo not shown) | -50.2
O=C(Cc1ccc(Cl)cc1)Nc1cc(S(=O)(=O)N2CCOCC2)ccc1N1CCCC1 | -37.3
O=[N+]([O-])c1ccc(/C=N/NC2=NS(=O)(=O)c3ccccc32)cc1 | -7.49
CCC[N+](CC#Cc1ccccc1)(CCC)CC(=O)OC | 9.58
COC(=O)c1[nH]c2ccc(C)cc2c1NC(=O)CN1CCN(c2ccc(F)cc2)CC1 | -1.02
CCN(CC)S(=O)(=O)c1cc(C(=O)Nc2cc(C)on2)c(Cl)cc1Cl | 12.3
CCCCCCCC1CC(/C(C)=N/NC(N)=O)OC1=O (stereo not shown) | -45.3

SMILES | hERG current change (%, negative = inhibition) at 10uM [%]
Cc1cc(=O)oc2c(CN3CCCC3)c(O)c(Cl)cc12 | 5.35
O=C(NCCCn1ccnc1)c1noc2c1CCc1ccccc1-2 | -45.9
CCCc1cc(=O)[nH]c(Nc2ccc(Cl)cc2)n1 | 6.28
Cc1cccc(N2CCN(C(=O)C3CC(=O)N(C4CCCC4)C3)CC2)c1C (stereo not shown) | -57.9
CCOc1cc2c(cc1OCC)C(c1ccc(OC)cc1)N(c1ccccc1)C(=O)C2 (stereo not shown) | -57.5
Cc1cc(Br)ccc1OCCCCNCCO.O=C(O)C(=O)O | -28.1
CC1CC(Nc2ccccc2)=CC(=O)O1 (stereo not shown) | 24.7
Cc1nn(-c2ccccc2)c2c1C(c1ccc(F)cc1F)C(C#N)=C(N)O2 (stereo not shown) | -9.42
COc1ccc(NC(=O)NCCN2CCN(c3cccc(Cl)c3)CC2)cc1 | -31.6
COc1cc2c(cc1OC)CN(C(=O)CNC(=O)c1ccc(OC(F)F)cc1)CC2 | -52.5
Cc1nn(C(=O)c2cccc([N+](=O)[O-])c2)c(C)c1Sc1ccccc1 | 7.61
Cc1ccc(-c2nnc(N3CCN(C(=O)CSc4ncn[nH]4)CC3)c3ccccc23)cc1 | -32.6
COc1cc(SC)ccc1C(=O)OCC(=O)NC1CC1 | 7.53
O=C(Cc1ccccc1)Nc1cc([N+](=O)[O-])ccc1N1CCOCC1 | -36.2
O=C1c2ccccc2C(=O)N1Cc1nc2ccccc2c(=O)n1Cc1ccco1 | 21.3
Cc1ccc(C(=O)N2CCC(Cc3ccccc3)CC2)cc1[N+](=O)[O-] | -63.8
CCOc1ccc(Br)cc1C(=O)N/N=C/c1cccnc1 | 1.64
NNC(=O)c1n[nH]c2c1CC(C1CCCCC1)CC2 (stereo not shown) | 10.8
N=c1c2c(ncn1Cc1ccco1)Oc1ccc3ccccc3c1C2c1ccccc1 (stereo not shown) | -6.08
COc1cc(Cl)ccc1NC(=O)COc1ccccc1C(=O)NN | -15.4
Cc1cccc(NC(=S)N2CCCN(c3ncccc3[N+](=O)[O-])CC2)c1 | -16.7
CCOC(=O)c1ccc2c(c1)n(Cc1ccccc1)c(C)[n+]2CC.[O-][Cl+3]([O-])([O-])[O-] | -7.56
O=C(c1ccccc1)N1CCN(C(=O)c2cc3nc(-c4ccccc4)cc(C(F)(F)F)n3n2)CC1 | -51.1

SMILES | hERG current change (%, negative = inhibition) at 10uM [%]
Cc1nc2c3cc(F)ccc3n(Cc3ccc(F)cc3)c2s1 | 13.8
Cc1ccc(N(Cc2ccccc2)C(=O)c2cccc(S(=O)(=O)N3CCN(C)CC3)c2)cc1 | -52.7
N#CCSc1nc2ccccc2c(=O)n1CCCC(=O)NCc1ccco1 | -33.7
O=C(CSc1cccc[n+]1[O-])Nc1ccc(C(F)(F)F)cc1[N+](=O)[O-] | 4.31
O=C(NC1CCC(O)CC1)c1cccc2cccnc12 (stereo not shown) | 7.2
CC1CCCN(C(=O)Nc2cccc(NC(=O)N3CCCC(C)C3C)c2)C1C (stereo not shown) | 0.168
Cc1ccc(OCC(=O)N2CCC(Cc3ccccc3)CC2)c([N+](=O)[O-])n1 | -67.7
Cc1noc(C)c1C(=O)Nc1ccc(-c2nnc3n2CCCCC3)cc1 | 5.46
Cc1nc2c3cc(F)ccc3n(Cc3ccccc3)c2s1 | 4.24
O=C(CSc1ccc2nnc(-c3ccccn3)n2n1)Nc1ccc(F)cc1F | -30.4
COc1ccc(N2C(=O)C3C4C=CC(CC4)C3C2=O)c([N+](=O)[O-])c1 (stereo not shown) | -5.27
CCOCCCn1c(SCC(=O)Nc2ccccc2OC)nc2ccccc2c1=O | -45
COc1cccc2cc(C(=O)NC(C)c3ccccc3)c(=O)oc12 (stereo not shown) | 16.3
CCN(CC(=O)Nc1ccccc1OC)C(=O)c1cc(-c2ccccc2)nn1-c1ccccc1 | -36.9
CN(CCOc1ccccc1)C(=O)c1ccc(N2CCCC2)c([N+](=O)[O-])c1 | -27.5
OCC1(CCc2ccccc2)CCN(Cc2cc(Cl)ccc2O)CC1 | -49.5
c1cc(-c2nnn(CCOCCn3nnc(-c4ccncc4)n3)n2)ccn1 | -0.329
CC(C)C(=O)NC(c1ccco1)c1c(O)ccc2ccccc12 (stereo not shown) | 14.1
CCn1cc(CNC(=O)c2cc(-c3cc(OC)ccc3OC)nc3ccccc23)c(C)n1 | -53.9
c1ccc(-c2nc3ccccn3c2NCc2ccc3c(c2)OCO3)cc1 | -36.1
Fc1ccc(N2CCN(Cc3c[nH]c4ccccc34)CC2)cc1 | -68.3
